# Screening data (PubChem BioAssay)
# This is a sample that favours compounds with a hit; in the whole collection about 4.9% have one here.
# HSF1 inhib = HSF1 inhibition | activity change, negative = inhibition, % at 7.5 µM (by protocol) | 0.77% of 300,000 active | AID 2098 | NIH3T3-HGL HSE-luciferase, MG132-induced, luminescence 8 h; stronger effect = lower value;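 active = more than half of replicate wells show activity change below -50%, luminescence cut by over half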;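 also: luciferase reports HSF-1 transcriptional activity via heat shock element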
# HSF-1 act = increases HSF-1 driven luciferase reporter signal | NIH3T3-HGL HSF-1 luciferase reporter, MG132, 8 h; 100% = twice DMSO control signal | activation, % at 9 µM | 1.7% of 300,000 active | AID 504408;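 active = mean replicate activation of at least 50% with a set share of replicates each reaching 50%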
# dFosB act = mouse delta FosB homodimer activation. 0.99% of 340,000 active. AID 493131. activation, % at 25 µM. purified delta FosB, TAMRA-CDK5 oligo fluorescence polarization; percent of positive-control signal above neutral wells. P13346;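 active = mean activation above about 17%, with every replicate also reaching it, limit read from the data, passing the limit was not always enough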
# Target sequence (P13346 whole entry, looked up): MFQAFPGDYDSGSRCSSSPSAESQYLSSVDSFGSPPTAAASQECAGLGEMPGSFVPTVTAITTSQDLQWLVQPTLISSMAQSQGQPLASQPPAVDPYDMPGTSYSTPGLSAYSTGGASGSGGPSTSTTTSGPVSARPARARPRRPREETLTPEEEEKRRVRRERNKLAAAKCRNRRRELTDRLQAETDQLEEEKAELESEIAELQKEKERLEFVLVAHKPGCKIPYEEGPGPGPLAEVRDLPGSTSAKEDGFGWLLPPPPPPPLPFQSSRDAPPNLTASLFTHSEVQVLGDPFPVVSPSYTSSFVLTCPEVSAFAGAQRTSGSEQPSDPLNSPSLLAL
# MPTP block = blocks calcium-induced mitochondrial swelling; AID 602449; isolated mouse mitochondria, Ca2+ swelling absorbance, 30 min; inhibition, % at 10 µM; 1.4% of 360,000 active;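 active = inhibition of 50% or more, scaled per plate between neutral and stimulator controls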
# HSP90 inh = HSP90 refolding inhibition in rabbit reticulocyte lysate. AID 1789. luciferase refolding luminescence, 3 h. inhibition, % at 5.6 µM. 0.91% of 290,000 active;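 active = inhibition above the screen-wide mean plus 3 SD, computed separately per campaign, cut at about 16% in these data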;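 also: inhibitors lower the luminescence because luciferase stays unfolded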
# Platelet DG rel = modulates dense granule release in human platelets; AID 1663; 0.22% of 300,000 active; human platelet-rich plasma, SFLLRN dense granule ATP release, luminescence; inhibition, %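 (compounds screened at 7.5 µM in platelet-rich plasma)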;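 active = mean replicate score, as percent of positive control, at or above 50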
# Rh123 counter = membrane potential counter-screen of mitochondrial pore inhibitors | isolated mitochondria, Rhodamine 123 fluorescence | AID 624504 | inhibition, % at 10 µM | shares compounds with MPTP block | 78% of 5,000 active; in the data active = inhibition above about 22%
# MPTP swell DR = MPTP inhibition, dose response swelling confirmation; shares compounds with MPTP block; isolated mitochondria swelling, absorbance; IC50, µM; 58% of 780 active; AID 651561; in the data active = IC50 below about 20 µM
# MPTP counter DR = active in counter-screen for permeability transition pore inhibitors | isolated mitochondria counterscreen, fluorescence read-out | shares compounds with MPTP block | 49% of 780 active | AID 651564 | IC50, µM; in the data active = IC50 below about 80 µM
# A number is an active result; . = inactive; / = not tested or not shown.
SMILES,HSF1 inhib,HSF-1 act,dFosB act,MPTP block,HSP90 inh,Platelet DG rel,Rh123 counter,others
CC(Oc1ccc(Cl)cc1Cl)C(=O)Nc1ccncc1 (stereo unspecified),.,.,.,77,.,.,74,
CCCn1cc(S(=O)(=O)c2ccccc2)c(=O)c2cc(OCC)ccc21,.,.,.,.,.,.,/,
Fc1cccc(NC(=S)Nc2ccc(Br)cc2)c1,.,.,.,110,.,.,96,
Cc1cccc(OCC(=O)Nc2nnc(S(=O)(=O)N3CCCCCC3)s2)c1,.,.,.,.,.,.,/,
CC1Sc2ccc(C(=O)OCc3ccccc3Cl)cc2NC1=O (stereo unspecified),.,.,.,.,/,.,/,
O=C1CS(=O)(=O)N(Cc2cccc(F)c2)c2ccc(Br)cc21,/,/,.,.,/,/,/,
CNc1oc(C)nc1S(=O)(=O)c1ccccc1,.,.,.,.,.,.,/,
Nc1nc2ccccc2n1CCOc1ccccc1Cl,.,.,.,74,.,.,.,MPTP swell DR=9;MPTP counter DR=27
Cc1c(NC(=O)Nc2ccc(Cl)c(Cl)c2)c(=O)n(-c2ccccc2)n1C,/,/,.,90,.,/,90,
Cc1ccc(NC(=O)c2cc(S(=O)(=O)NCCC3=CCCCC3)ccc2F)cc1F,.,.,.,83,.,.,78,
COc1ccc(C2/C(=C(/O)c3ccc(C)cc3)C(=O)C(=O)N2CCCN2CCOCC2)cc1 (stereo unspecified),.,.,.,.,.,.,/,
Cc1snc(S(=O)(=O)/C(C#N)=N/Nc2cccc(C(F)(F)F)c2)c1C#N,.,.,.,103.8,.,.,89.8,
O=C(COC(=O)c1n[nH]c(=O)c2ccccc12)Nc1ccccc1F,/,/,.,.,/,/,/,
O=[N+]([O-])c1ccc(NC(=S)N2CCN(c3ccccc3)CC2)cc1,.,.,.,72.2,.,.,84.1,
O=[N+]([O-])c1ccc(-c2nc3ccc([N+](=O)[O-])cc3[nH]2)cc1,.,55,.,105,.,.,92,
CC(=O)c1ccc(NC(=O)CO/N=C(\C)c2cccs2)cc1,.,.,.,.,.,.,/,
CC(C)CC1C(=O)N(Cc2cn(CCC3OCCCO3)nn2)CCS(=O)(=O)N1Cc1ccc(-c2ccc(Cl)nc2)cc1 (stereo unspecified),/,/,/,.,/,/,/,
COC(=O)[C@]1(Cc2ccccc2)N[C@H](CN(C)C(=O)c2ccc(F)cc2)[C@@H]2C(=O)N(C)C(=O)[C@@H]21,/,/,.,.,/,/,/,
Cn1cnc([N+](=O)[O-])c1S(=O)(=O)Oc1ccccc1,/,/,.,.,/,/,/,
COc1cccc(CNC(C)(C)CO)c1OCc1ccc(Cl)cc1,.,.,.,.,.,.,/,
Cc1cc(C(F)(F)F)c(C#N)c(SCC(=O)Nc2nc3ccccc3s2)n1,-73,.,.,63,30,.,74,
OC(c1ccc(F)c(F)c1)c1nc(-c2ccncc2)cs1 (stereo unspecified),/,/,/,.,/,/,/,
O=C(CCc1ccc(S(=O)(=O)N2CCOCC2)cc1)Nc1ccc(F)cc1[N+](=O)[O-],/,/,.,.,/,/,/,
Cc1ccc(C(=O)NCC(=O)OCc2nc3ccsc3c(=O)[nH]2)cc1C,/,/,/,.,/,/,/,
O=C(N/N=C/c1ccccc1)c1cc(-c2ccc3c(c2)OCO3)n[nH]1,.,.,.,.,.,.,/,
SMILES,HSF1 inhib,HSF-1 act,dFosB act,MPTP block,HSP90 inh,Platelet DG rel,Rh123 counter,others
O=C(OCc1csc(-c2ccccc2)n1)c1ccccc1O,.,.,.,.,.,.,/,
Cc1ccc(Cl)cc1NC(=S)NCc1cccn1C,.,.,.,64,.,.,47,
CN(C)/C=N/C(=S)Nc1ccc(Cl)c(Cl)c1,.,.,.,.,.,.,/,
CC(C)(C)c1ccc(OCC(=O)N(Cc2cccs2)C2CCS(=O)(=O)C2)cc1 (stereo unspecified),.,.,.,.,.,.,/,
CCn1c(CNC(=O)COc2ccc(C(C)C)cc2)nnc1SCC(=O)Nc1ccccc1C(C)C,.,.,.,53,.,.,57,
CCN(CC)CCC12CC(C)OC1=Nc1ccccc1NC2=O (stereo unspecified),/,/,/,.,/,/,/,
COc1ccccc1/C=C/C(=O)c1cc(Br)ccc1OC(=O)c1ccco1,.,103,.,57,.,.,.,
Cc1ccccc1-n1nc(C(=O)c2cccs2)cc(-c2nc3ccccc3[nH]2)c1=N,.,.,.,91,.,.,98,
O=S(=O)(c1ccc(Cl)c(NC(=S)Nc2ccccc2N2CCOCC2)c1)N1CCOCC1,.,.,.,.,.,.,/,
COC(=O)c1c(NC(=O)c2ccc(C(=O)c3ccccc3)cc2)sc2c1CC(C)(C)NC2(C)C,/,/,/,.,/,/,/,
Cc1ccc2sc(N(CCCN(C)C)C(=O)c3ccc(S(=O)(=O)N(C)C4CCCCC4)cc3)nc2c1C,.,.,.,88,/,.,.,
Cc1nc(NC(=O)COC(=O)c2cccs2)c(Cl)cc1Cl,/,/,.,.,/,/,/,
CC(C)c1ccc(OCC(=O)Nc2ccncc2)cc1,.,.,.,74.4,.,.,70.7,
CCCCOc1ccc(-c2nc(-c3cccnc3)no2)cc1,.,.,.,64,.,.,.,MPTP swell DR=14;MPTP counter DR=14
Cc1ccc(N/N=C(\C#N)C(N)=S)cc1C,.,.,.,67,.,.,89,
Cc1cccc(C)c1NC(=S)Nc1ccc(Cl)c(Cl)c1,.,.,.,98,.,.,97,
Oc1ccc(-c2nnc(SCC3CCCCC3)o2)cc1,.,.,.,54.9,.,.,53.5,
CCCc1nnc(NC(=O)CS(=O)(=O)c2ccc(C)cc2)s1,.,.,.,.,.,.,/,
N#Cc1cc(C(=O)c2cc(Br)ccc2O)cn(C2CCCCC2)c1=O,.,.,.,94,.,.,82,
O=C(Nc1ccc(S(=O)(=O)Nc2ncccn2)cc1)c1ccc2ncsc2c1,.,.,.,.,.,.,/,
CCOc1ccc(C(=O)Nc2sc3c(c2C(=O)OC)CC(C)(C)NC3(C)C)cc1,.,.,.,85,.,.,.,MPTP swell DR=20;MPTP counter DR=.
Cc1ccc(C(=O)n2nnc3ccccc32)cc1,.,.,/,/,.,.,/,
COc1ccc(-c2c(-c3ccsc3)oc3c2C(O)CCC3)cn1 (stereo unspecified),/,/,/,.,/,/,/,
N=C1/C(=C\c2coc3ccccc3c2=O)C(=O)N=C2SC(c3ccncc3)=NN12,.,.,.,94,.,.,64,
CC(=O)c1cccc(NC(=S)NCCc2ccc(Cl)cc2)c1,/,/,.,83,.,.,100,
N#Cc1cccc(NC(=S)Nc2ccccc2)c1,.,.,.,82,.,.,90,
CCCCn1c(N)c(N(CCC(C)C)C(=O)COC(=O)Cc2ccc(Cl)cc2)c(=O)[nH]c1=O,/,/,.,.,/,/,/,
O=C(Nc1ccc(Cl)cc1)N1CCC(CO)(Cc2ccccc2)CC1,.,.,.,.,.,.,/,
Cc1ccc(NC(=S)Nc2cccc3cnccc23)cc1C,.,.,.,.,.,.,/,
